Measured values as given in PubChem BioAssay AID743335 (Broad Institute, 2014).
The source made the active and inactive calls.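 How the source made its calls: active means cell killing, with a fitted half-maximal concentration at or below twice the top valid dose tested; inconclusive means flat curve with moderate signal loss, or a poor fit; inactive means effect in the rising direction, plus the rest.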

Experiment: HEK293T cytotoxicity, dose response, cytotoxicity control, cell-based, ATP luminescence, dry powder, set 11 (AID 743335)
Conditions: HEK293T viability, ATP luminescence (CellTiter-Glo), 72 h; series mostly up to 15 µM
In the case of CCN(CC)c1ccc(S(=O)(=O)N(C)C)cc1C(=O)Nc1ncc(C)s1, the outcome is reported as “inactive”. With CN(C)CCCN(Cc1cc2ccccc2[nH]c1=O)C(=O)NCc1ccccc1 the outcome was “inactive”. In the case of Cc1cnc(NC(=O)c2cc(S(=O)(=O)N(C)C)ccc2N2CCC2)s1, the outcome is reported as “inactive”.
